Screening results: PubChem BioAssay, National Center for Advancing Translational Sciences (NCATS)
A selection: hits, their analogues and other compounds. The true share with any hit is near 7.1%.
MARV entry inh – Marburg virus entry inhibition | Potency, µM (highest dose often 49.2 µM), for inactives: at the highest dose activity change, negative = inhibition, most hits filed as inhibitors | Marburg virus pseudotype entry/binding inhibition, cell-based | hit rate 6.5% among 18,000
LASV entry inh – inhibitors of Lassa virus binding or entry into cells; Lassa virus pseudotyped entry inhibition, cell-based qHTS; Potency, µM (series often up to 49.2 µM), without a hit: at the top dose activity change, negative = inhibition, hits mostly inhibitors; hit rate 4.1% among 18,000; AID 720533
Starred values were filed as active, the others as inactive; ! = repeats disagree; [ ] = another dose, or the depositor's remark. The call rests on the fitted dose curve; tested in HEK293 cells. On the % scale 0 is the no-effect control and ±100 the full control effect; potency means the concentration at half of the fitted maximal effect.

CN(Cc1ccccc1)Cc1ccccc1 was read as MARV entry inh 2% and LASV entry inh -4%.
For CC(C)C[C@H](NC(=O)CNC(=O)[C@H](Cc1ccc(O)cc1)NC(=O)[C@H](CO)NC(=O)[C@H](Cc1c[nH]c2ccccc12)NC(=O)[C@H](Cc1cnc[nH]1)NC(=O)[C@@H]1CCC(=O)N1)C(=O)N[C@@H](CCCN=C(N)N)C(=O)N1CCC[C@H]1C(=O)NCC(N)=O (stereo in doubt) the results were MARV entry inh -2% and LASV entry inh -13%.
For CN(CCc1ccc(Cl)c(Cl)c1)CCN1CCCC1 the results were MARV entry inh 8.9µM* and LASV entry inh 32µM*.
COc1ccccc1C1(O)CCN(CCCn2c3ccccc3c3ccccc32)CC1 was read as MARV entry inh 4µM* and LASV entry inh inconclusive.
`CN(CCc1ccc(Cl)c(Cl)c1)[C@@H]1CCCC[C@@H]1N1CCCC1` gave MARV entry inh 7.9µM* and LASV entry inh inconclusive.
`CC(CCN1CCCc2nc(C)c(C)cc21)=NOC[C@@H](O)COCc1ccco1` gave MARV entry inh inconclusive and LASV entry inh -17%[8.59 µM].
`CC12C=C(C=CC=Cc3ccco3)C(C)(C1)C(C=Cc1ccco1)CC2=O` (stereo not given) gave MARV entry inh -19%[8.59 µM] and LASV entry inh 0%[8.59 µM].
`O=c1c(O)c(-c2ccc(O)c(O)c2)oc2c(O)c(O)cc(O)c12` gave MARV entry inh inconclusive and LASV entry inh 8%.
For C=CC[C@@H]1C=C[C@@H](Oc2ccc(OC)cc2)[C@H](CO)O1 the results were MARV entry inh -15%[8.59 µM] and LASV entry inh -7%[8.59 µM].
For Nc1nonc1-c1nc2cnccc2n1C1CCCCC1 the results were MARV entry inh inconclusive and LASV entry inh 42%.
`Cc1ncc(CO)c(CO)c1O` gave MARV entry inh 28µM*! and LASV entry inh -7%.
For C[C@H]1O[C@@H](O[C@H]2[C@@H](O)C[C@H](O[C@H]3[C@@H](O)C[C@H](O[C@H]4CC[C@@]5(C)[C@H](CC[C@@H]6[C@@H]5CC[C@]5(C)[C@@H](C7=CC(=O)OC7)CC[C@]65O)C4)O[C@@H]3C)O[C@@H]2C)C[C@H](O)[C@@H]1O the results were MARV entry inh 0.089µM* and LASV entry inh inconclusive.
O=C(NC[C@@H]1CCCN2CCCC[C@H]12)c1cnn(-c2nccc(-c3cc4ccccc4o3)n2)c1C1CC1 was read as MARV entry inh 11µM* and LASV entry inh inconclusive.
C=C1CC[C@H](O)C/C1=C/C=C1\CCC[C@]2(C)[C@@H]([C@H](C)CCCC(C)C)CC[C@@H]12 was read as MARV entry inh -13% and LASV entry inh inconclusive.
`O=[S+]1([O-])C[C@H](N2CC[C@@H](O)C2)[C@H](COCc2ccccc2)N1` gave MARV entry inh 20% and LASV entry inh inconclusive.
O=C1C(Cl)=C(NCCN2CCOCC2)C(=O)c2ncccc21 was read as MARV entry inh 13µM* and LASV entry inh 11µM*.
`CC(C)C[C@@H]1NC(=O)[C@H](CCCN)NC(=O)[C@H](C(C)C)NC(=O)[C@@H]2CCCN2C(=O)[C@@H](Cc2ccccc2)NC(=O)[C@H](CC(C)C)NC(=O)[C@H](CCCN)NC(=O)[C@H](C(C)C)NC(=O)[C@@H]2CCCN2C(=O)[C@@H](Cc2ccccc2)NC1=O` gave MARV entry inh inconclusive and LASV entry inh 32µM*.
For CC(=O)Oc1cc(-c2coc3cc(OC(C)=O)c(OC(C)=O)c(OC(C)=O)c3c2=O)cc(OC(C)=O)c1OC(C)=O the results were MARV entry inh 14µM* and LASV entry inh -5%.
CCCCCCCCCCCC1=C(O)C(=O)C=C(O)C1=O was read as MARV entry inh 7% and LASV entry inh 28µM*!.
`C=CCOC(=O)N[C@H](c1ccc2ccccc2c1)[C@H](C)C=CCC(=O)OC` gave MARV entry inh -4%[8.59 µM].
Screening COC(=O)N1CCN(C(=O)Cc2ccc(Cl)c(Cl)c2)C(CN2CCCC2)C1 (stereo not given) returned MARV entry inh inconclusive and LASV entry inh 0%.
For CCN(CCNC(=O)[C@H]1C=C(OC)C(=O)C[C@H](c2ccccc2)[C@@H]1C)C(C)=O the results were MARV entry inh -18%[8.59 µM] and LASV entry inh 3%[8.59 µM].
For COc1ccc(-c2ccc(-c3cc(=O)oc4cc(OC)c(OC)c(OC)c34)cc2)cc1OC the results were MARV entry inh 0% and LASV entry inh 18µM*.
`CCC[C@H]1CN(c2ccccc2)C(=O)[C@H]1CC(=O)NC` gave MARV entry inh 47% and LASV entry inh 26%.
Screening OC[C@H]1O[C@@H](n2cnc3cncnc32)[C@H](O)[C@@H]1O returned MARV entry inh 3.2µM* and LASV entry inh 7.9µM*.
COC(=O)C1=C(C(=O)OC)[C@@H]2N(Cc3ccccc3)c3ccccc3[C@@]23C[C@@H](C(=O)OC)N(C(=O)Nc2ccc(C(F)(F)F)cc2)C3=N1 was read as MARV entry inh 38%[8.59 µM] and LASV entry inh -20%[8.59 µM].
COc1ccc(-c2oc3ccccc3c(=O)c2O)cc1OC was read as MARV entry inh 8% and LASV entry inh 4%.
`CN(C)CCC(c1ccccc1)c1ccccn1` (stereo not given) gave MARV entry inh inconclusive and LASV entry inh -12%.
`CO[C@H]1C[C@H](O[C@H]2[C@H](C)O[C@@H](O[C@@H]3/C(C)=C/C[C@@H]4C[C@@H](C[C@]5(C=C[C@H](C)[C@@H](C6CCCCC6)O5)O4)OC(=O)[C@@H]4C=C(C)[C@@H](O)[C@H]5OC/C(=C\C=C\[C@@H]3C)[C@]54O)C[C@@H]2OC)O[C@@H](C)[C@@H]1O` gave MARV entry inh 8.9µM* and LASV entry inh 10µM*.
`CC(CCN1CCc2nc(-c3ccccc3)c(-c3ccccc3)cc2C1)=NOC[C@@H](O)[C@H]1O[C@@H]2OC(C)(C)O[C@H]2[C@@H]1O` gave MARV entry inh 26%[8.59 µM] and LASV entry inh 17%[8.59 µM].
For Cc1cc2c(c(=O)n1Cc1ccccc1)[C@H]1O[C@](c3ccsc3)(Cc3cc(C#N)ccc31)O2 the results were MARV entry inh 1%[8.59 µM] and LASV entry inh -18%[8.59 µM].
For CNCCCCOc1ccccc1Cc1ccccc1 the results were MARV entry inh 7.1µM* and LASV entry inh inconclusive.
Screening CCC(=O)C[C@@H](NC(=O)OC)c1ccc(F)cc1 returned MARV entry inh 6%[8.59 µM] and LASV entry inh 2%[8.59 µM].
CCOC(=O)CCN1C(=O)[C@@H]2[C@H]3[C@H](O)[C@H](O)CC(=NNC(=O)OCc4ccc(OC)cc4)[C@H]3CC[C@H]2C1=O was read as MARV entry inh 22%[8.59 µM].
C=C1CC[C@H](O)C/C1=C\C=C1/CCC[C@]2(C)[C@@H]([C@H](C)CCCC(C)C)CC[C@@H]12 was read as MARV entry inh -4% and LASV entry inh inconclusive.
`CCN1C(=O)NC(c2cccc(F)c2)C(C(C)=O)=C1C` (stereo not given) gave MARV entry inh inconclusive and LASV entry inh -12%[8.59 µM].
Screening O=C1CCCC=C1C(O)CCOCc1ccccc1 (stereo not given) returned MARV entry inh 7%[8.59 µM] and LASV entry inh 16%[8.59 µM].
For CCC(=O)c1ccc2c(c1)N(CCCN(C)C)c1ccccc1S2 the results were MARV entry inh 22µM* and LASV entry inh 32µM*.
CC(=O)C1CCC2C3CCC4CC(O)CCC4(C)C3CC(O)C12C (stereo not given) was read as MARV entry inh 0% and LASV entry inh 17%.
`COCCNc1nc(-c2ccccc2CN(C)C)nc2ccccc12` gave MARV entry inh 13µM* and LASV entry inh -24%.
